Laboratory results published in PubChem BioAssay.
Where “and” joins values, the source holds several entries; their conditions need not be identical. Identical values can stand only once. Some of the results follow. Inconclusive results are not listed. Calls of active or inactive are those of the source.

What was measured:
[1] = inhibitors of TNFa-induced NFkB p65 translocation, primary screen, imaging, HUVEC, MLSMR starter and 10KST1 sets (AID 438;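 active = inhibition above 20% together with a positive visual image hit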;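 note: compound added about 3h40 before a 20 min TNFalpha stimulation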;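 for inhibition: signal is the nuclear over cytoplasmic p65 intensity ratio per well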); details: HUVEC TNFa-induced p65 nuclear translocation; cell count: measured here: nuclei count (cytotoxicity indicator), at 2.08 µM; inhibition: at 2 µM, stronger effect = higher value, 0% TNFa-plus-vehicle, 100% no-TNFa wells
[2] = reduction of polyQ htt aggregates in cells – imaging, exon1htt(103Q)mCFP cells, high-content imaging, primary screen (AID 483;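 active = visual image review flags a hit and inhibition of aggregation exceeds 20%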;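 note: compound exposure lasted 3 days before fixation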;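 for nuclei count: percent of the per-plate median nuclei count of sample wells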); details: exon1htt(103Q)mCFP cell line, aggregate imaging, at 2 µM; inhibition of aggregation: stronger effect = higher value; nuclei count: measured here: cell count, toxicity
[3] = endothelial E-selectin expression blockers – imaging, HUVEC, immunofluorescence, MLSMR starter and 10KST1 sets, primary screen (AID 487;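 active = visually confirmed hit in the image check and inhibition above 20%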;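 for inhibition: signal is fraction of cell area covered by stained E-selectin grains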;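 for nuclei count: 100% = median nuclei count of all wells on the same plate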); details: HUVEC TNFalpha-induced E-selectin immunofluorescence imaging, at 2 µM; inhibition: stronger effect = higher value; nuclei count: measured here: cell number, toxicity
[4] = target: Voltage-gated potassium channel subunit beta-2 (Rattus norvegicus) (UniProt P62483); test: inhibitors of rat Kvbeta2 reductase activity – biochemical, NADPH fluorescence, primary screen (AID 622;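 active = fluorescence slope higher than the sample average by over 3 SD, cut at about -0.22 in these data, passing the limit was not always enough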;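 note: slope of raw intensity against log time taken from 70 to 1610 s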); details: recombinant KvBeta, 4-cyanobenzaldehyde reduction, at 10 µM, stronger effect = higher value
[5] = target: Voltage-gated potassium channel subunit beta-2 (Rattus norvegicus) (UniProt P62483); test: enhancers of rat Kvbeta2 NADPH turnover – biochemical, NADPH fluorescence, primary screen (AID 623;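 active = NADPH fluorescence slope more negative than the mean of all samples by about 3 SD, 99.7% confidence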;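 note: fluorescence intensity change per second fitted from 20 to 320 s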); details: Recombinant KvBeta, NADPH fluorescence decrease slope, 10 min; at 10 µM; stronger effect = lower value
[6] = target: Alpha-2C adrenergic receptor (Homo sapiens) (UniProt P18825); test: compounds altering alpha2C-coupled GIRK flux – cell-based, HEK293 alpha2C/GIRK1/2, thallium flux, primary screen (AID 624;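 active = fluorescence slope after compound addition differing from the mean of all screened samples at 99.7% confidence, in either direction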;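 note: slope of fluorescence ratio to pre-addition baseline per second over 15 to 24 s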); details: thallium flux BTC fluorescence, at 10 µM, actives lie on both sides
[7] = inhibitors of larval lipid processing in zebrafish, primary screen, whole organism, PED6 fluorescence, gall bladder and intestine (AID 686;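 active = a full or partial loss of lipid-probe fluorescence in the fish gall bladder, intestine or both, judged by eye; inactive = no fluorescence loss, or compound toxic to the fish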;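 note: larvae 5 to 7 days old with five fish per well; signal comes from phospholipase A2 cleavage of quenched PED6 carried via bile; overnight exposure to compound and PED6 before scoring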); details: Zebrafish larvae PED6 lipid processing, fluorescence scoring; screened at 20 µM (by protocol)
[8] = target: Solute carrier family 12 member 5 (Homo sapiens) (UniProt Q9H2X9); test: retest of KCC2 transport modulators without sodium – cell-based, HEK293 KCC2, thallium flux, secondary assay, confirmation (AID 1713;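 active = thallium flux slope above the same plate's solvent-only control mean plus 3 SD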); details: FluoZin2 fluorescence, at 10 µM, stronger effect = higher value
[9] = PubChem AID 1714; details: HEK293-KCC2 + bumetanide/ouabain, thallium flux FluoZin2; at 10 µM; stronger effect = higher value;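 note: raw slope of fluorescence over initial fluorescence between 10 and 20 s after thallium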
[10] = target: Solute carrier family 12 member 5 (Homo sapiens) (UniProt Q9H2X9); test: retest of KCC2 transport modulation, ouabain-free – cell-based, HEK293 KCC2, thallium flux, FluoZin2, secondary assay 2, confirmation (AID 1715;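 active = thallium flux slope more than 3 SD above or below the plate's solvent-only control mean, mostly below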;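 note: raw slope with 0.1% DMSO as baseline and bumetanide as block control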); details: HEK293-KCC2, thallium flux FluoZin2 fluorescence; at 10 µM; actives lie on both sides; F/F0 rise rate, 10–20 s post-thallium
[11] = compound effects on native HEK Tl+ uptake – HEK cells, counterscreen 1, counter-screen for KCC2 modulator project, confirmation (AID 1716;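 active = thallium flux rate significantly above the same plate's solvent-only control wells, beyond their mean plus 3 SD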); details: HEK293 parental cells, thallium flux FluoZin2, ouabain; at 10 µM; baseline-ratio fluorescence slope, 10–20 s after thallium
[12] = native HEK Tl+ uptake effects, second counter-screen – HEK cells, counterscreen 2, counter-screen for KCC2 modulator project, confirmation (AID 1718;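 active = thallium flux slope above the same plate's solvent-control mean plus 3 SD in both duplicate wells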;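 note: run without ouabain in cells lacking the KCC2 cotransporter; slope of fluorescence scaled to its starting value between 10 and 20 s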); details: HEK293 parental, thallium flux FluoZin-2 fluorescence slope; at 10 µM
[13] = blockers of RIG-like receptor reporter activation – cell-based, Sendai virus stimulus, luciferase, 10K MLSCN set, TLR/RLR signaling modifier project, primary screen (AID 602276;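 active = inhibition at or above 50% at 10 µM; inactive = inhibition below 50%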;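 note: firefly luciferase from ISG56 promoter only with Renilla not read in this screen; 0% = Sendai virus plus DMSO and 100% = medium plus DMSO without virus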); details: HEK293 RL24 IRF3 luciferase reporter, at 10 µM, stronger effect = higher value
[14] = TLR3 IRF3 reporter activation blockers – cell-based, poly I:C stimulus, luciferase, 10K MLSCN set, primary screen (AID 602277;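 active = inhibition of the reporter signal at or above 50%; inactive = inhibition below 50%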); details: HEK293-TLR3 RL24 IRF3 luciferase reporter, at 10 µM, stronger effect = higher value
[15] = target: Solute carrier family 12 member 5 (Homo sapiens) (UniProt Q9H2X9); test: modulation of KCC2 thallium flux in HEK cells – cell-based, ouabain, retest, confirmation (AID 1717;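 active = thallium flux slope beyond 3 SD from same-plate DMSO control mean in most replicates, usually higher, sometimes lower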;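 note: slope of initial-normalized fluorescence between seconds 10 and 20 after thallium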); details: HEK293-KCC2, thallium flux FluoZin2 fluorescence, at 10 µM, bidirectional: low = inhibitor, high = activator
[16] = Primary imaging screen for DUSP6 inhibitors that restore phospho-Erk in transfected HeLa cells, chemical complementation (AID 609;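 active = compounds giving at least 50% inhibition in the cell-based MKP-3 phosphatase rescue imaging test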;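 for inhibition: phospho-Erk level distribution per well compared with pooled transfected vehicle control wells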); details: HeLa MKP-3 transfected, phospho-Erk imaging KS statistic, at 10 µM, cells stimulated with TPA for 15 min
[17] = target: Dual specificity protein phosphatase 6 (Homo sapiens) (UniProt Q16828); test: as above; details: HeLa MKP-3 transfected, phospho-Erk imaging KS statistic; at 10 µM; stronger effect = higher value; cells stimulated with TPA for 15 min
[18] = loss of swimming-algae plug formation – whole organism, Chlamydomonas reinhardtii, WT vs cilia-less mutant, absorbance, 96-well, primary screen (AID 463189); details: Chlamydomonas reinhardtii gravitaxis, OD600 absorbance, 2 days; at 10 µM; stronger effect = higher value;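 note: 0% = wild type cc124 cells in DMSO and 100% = ciliumless bld1 mutant cells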
[19] = measured here: cell density z-score
[20] = measured here: nuclear c-Myc green intensity z-score
[21] = measured here: nuclear pErk red intensity z-score, stronger effect = higher value

Voltage-gated potassium channel subunit beta-2 (Rattus norvegicus), sequence (P62483 whole entry, looked up): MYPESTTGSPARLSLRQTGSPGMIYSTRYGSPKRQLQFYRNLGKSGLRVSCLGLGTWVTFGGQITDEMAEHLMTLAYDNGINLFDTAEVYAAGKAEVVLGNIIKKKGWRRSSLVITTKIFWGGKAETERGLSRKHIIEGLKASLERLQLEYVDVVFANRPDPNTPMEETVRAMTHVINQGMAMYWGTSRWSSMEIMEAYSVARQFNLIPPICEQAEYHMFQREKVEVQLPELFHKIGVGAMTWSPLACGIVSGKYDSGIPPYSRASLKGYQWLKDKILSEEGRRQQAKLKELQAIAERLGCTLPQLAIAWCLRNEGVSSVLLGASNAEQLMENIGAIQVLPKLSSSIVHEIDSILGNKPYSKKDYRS
Dual specificity protein phosphatase 6 (Homo sapiens), sequence (Q16828 whole entry, looked up): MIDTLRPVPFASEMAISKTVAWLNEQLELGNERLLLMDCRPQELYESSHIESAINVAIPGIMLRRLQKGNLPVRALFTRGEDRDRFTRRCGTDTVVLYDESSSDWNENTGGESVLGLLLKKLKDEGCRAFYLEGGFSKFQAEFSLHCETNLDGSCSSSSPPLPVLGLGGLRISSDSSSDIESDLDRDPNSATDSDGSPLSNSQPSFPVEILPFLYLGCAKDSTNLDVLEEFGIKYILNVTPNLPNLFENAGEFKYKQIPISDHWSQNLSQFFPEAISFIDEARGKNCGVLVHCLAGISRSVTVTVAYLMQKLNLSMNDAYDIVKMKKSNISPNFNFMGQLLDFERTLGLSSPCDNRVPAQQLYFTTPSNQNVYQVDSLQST
Alpha-2C adrenergic receptor (Homo sapiens), sequence (P18825 whole entry, looked up): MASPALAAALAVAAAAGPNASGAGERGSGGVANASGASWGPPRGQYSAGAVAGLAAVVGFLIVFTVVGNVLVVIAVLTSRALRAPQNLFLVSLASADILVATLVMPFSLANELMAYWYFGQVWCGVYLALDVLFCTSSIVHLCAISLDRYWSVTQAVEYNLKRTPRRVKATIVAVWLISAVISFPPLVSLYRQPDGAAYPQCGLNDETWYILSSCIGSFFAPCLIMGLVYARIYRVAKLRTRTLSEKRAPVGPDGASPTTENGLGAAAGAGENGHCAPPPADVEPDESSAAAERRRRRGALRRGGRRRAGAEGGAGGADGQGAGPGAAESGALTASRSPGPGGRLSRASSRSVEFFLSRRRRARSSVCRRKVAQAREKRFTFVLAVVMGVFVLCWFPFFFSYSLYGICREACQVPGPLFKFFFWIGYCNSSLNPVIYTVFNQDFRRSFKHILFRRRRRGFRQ
Solute carrier family 12 member 5 (Homo sapiens), sequence (Q9H2X9 whole entry, looked up): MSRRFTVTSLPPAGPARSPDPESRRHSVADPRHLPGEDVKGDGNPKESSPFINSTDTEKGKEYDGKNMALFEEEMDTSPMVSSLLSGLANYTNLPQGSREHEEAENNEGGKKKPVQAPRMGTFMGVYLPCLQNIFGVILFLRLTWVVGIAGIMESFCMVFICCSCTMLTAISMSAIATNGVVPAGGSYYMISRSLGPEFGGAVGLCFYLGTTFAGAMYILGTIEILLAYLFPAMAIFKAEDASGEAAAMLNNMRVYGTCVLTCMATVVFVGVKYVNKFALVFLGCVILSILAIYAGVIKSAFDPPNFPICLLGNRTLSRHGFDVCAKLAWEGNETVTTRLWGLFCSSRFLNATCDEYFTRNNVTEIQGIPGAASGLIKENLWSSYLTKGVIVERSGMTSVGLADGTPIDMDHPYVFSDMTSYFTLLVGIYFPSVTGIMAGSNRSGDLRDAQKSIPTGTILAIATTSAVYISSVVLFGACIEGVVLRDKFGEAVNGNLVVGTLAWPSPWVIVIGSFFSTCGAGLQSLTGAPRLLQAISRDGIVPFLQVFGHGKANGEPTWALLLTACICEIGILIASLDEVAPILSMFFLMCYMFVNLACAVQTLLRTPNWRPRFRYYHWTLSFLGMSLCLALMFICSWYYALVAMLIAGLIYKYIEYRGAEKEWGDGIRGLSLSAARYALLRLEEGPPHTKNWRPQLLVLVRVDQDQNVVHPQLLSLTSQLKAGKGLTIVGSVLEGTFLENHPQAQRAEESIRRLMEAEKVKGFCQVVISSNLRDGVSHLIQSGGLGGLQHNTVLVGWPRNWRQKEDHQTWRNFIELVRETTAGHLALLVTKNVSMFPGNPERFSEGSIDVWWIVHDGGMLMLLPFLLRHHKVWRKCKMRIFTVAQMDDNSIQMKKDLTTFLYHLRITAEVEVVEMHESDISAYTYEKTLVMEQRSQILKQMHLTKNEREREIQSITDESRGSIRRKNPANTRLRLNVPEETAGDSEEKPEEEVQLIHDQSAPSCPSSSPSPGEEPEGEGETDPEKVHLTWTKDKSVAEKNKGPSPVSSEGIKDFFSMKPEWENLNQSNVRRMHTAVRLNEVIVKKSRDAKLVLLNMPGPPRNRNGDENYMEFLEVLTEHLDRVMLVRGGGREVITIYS

Q: With COc1ccccc1-n1cnc2cc(NS(=O)(=O)c3ccccc3)ccc21 as the compound, how does the cell count [1] read?
A: 720

Q: And the inhibition [1]?
A: -12.5% (inactive)

Q: What about the inhibition of aggregation [2] of the same compound?
A: 1.2% (inactive)

Q: What about the nuclei count [2] of the same compound?
A: 90.2%

Q: And the inhibition [3]?
A: -14.6% (inactive)

Q: What about the nuclei count [3] of the same compound?
A: 108%

Q: What about the fluorescence slope [4] of the same compound?
A: -0.46 (inactive)

Q: What about the NADPH fluorescence slope [5] of the same compound?
A: -1.9e-05 (inactive)

Q: And the slope [6]?
A: 0.00351 (inactive)

Q: What about the outcome [7] of the same compound?
A: inactive

Q: What about the normalised thallium flux (F/F0 slope) [8] of the same compound?
A: 0.00507 (inactive)

Q: What about the normalized thallium flux [9] of the same compound?
A: 0.00527 (inactive)

Q: And the normalized thallium flux [10]?
A: 0.0252 (active)

Q: What about the thallium flux rate (normalised fluorescence) [11] of the same compound?
A: 0.0068 (inactive)

Q: And the thallium flux slope [12]?
A: 0.00966 (inactive)

Q: What about the inhibition [13] of the same compound?
A: -18.8% (inactive)

Q: What about the inhibition [14] of the same compound?
A: 98.4% (active)

Q: For O=C(Nc1ccn(Cc2ccccc2)n1)c1cccc(F)c1, which normalised thallium flux (F/F0 slope) [8] is on record?
A: 0.00622 (inactive)

Q: And the normalized thallium flux [9]?
A: 0.00499 (inactive)

Q: And the thallium flux rate (normalised fluorescence) [11]?
A: 0.00698 (inactive)

Q: What about the raw Tl+ flux slope (below DMSO = inhibition, above = activation) [15] of the same compound?
A: 0.017 (active)

Q: And the thallium flux slope [12]?
A: 0.00931 (inactive)

Q: For CCO/C([O-])=N/c1c[n+](N2CCOCC2)no1, which cell count [1] is on record?
A: 669

Q: And the inhibition [1]?
A: 9.9% (inactive)

Q: What about the inhibition of aggregation [2] of the same compound?
A: -18.2% (inactive)

Q: What about the nuclei count [2] of the same compound?
A: 97.5%

Q: And the inhibition [3]?
A: -28.6% (inactive)

Q: And the nuclei count [3]?
A: 122%

Q: What about the z-score [16, 19] of the same compound?
A: -0.87

Q: And the z-score [16, 20]?
A: -0.27

Q: What about the z-score [16, 21] of the same compound?
A: -1.04

Q: What about the inhibition [17] of the same compound?
A: 16.8% (inactive)

Q: And the fluorescence slope [4]?
A: -0.482 (inactive)

Q: What about the NADPH fluorescence slope [5] of the same compound?
A: -6e-05 (inactive)

Q: And the slope [6]?
A: 0.00537 (inactive)

Q: And the inhibition [18]?
A: 2.9% (inactive) and 18.7% (inactive)

Q: And the inhibition [13]?
A: -10.8% (inactive)

Q: And the inhibition [14]?
A: -12.7% (inactive)

Q: For CC(C)OC(=O)C(C)(C)Oc1ccc(C(=O)c2ccc(Cl)cc2)cc1, which cell count [1] is on record?
A: 484

Q: And the inhibition [1]?
A: -9% (inactive)

Q: And the inhibition of aggregation [2]?
A: 28.8% (inactive)

Q: And the nuclei count [2]?
A: 89.5%

Q: And the inhibition [3]?
A: -10.1% (inactive)

Q: What about the nuclei count [3] of the same compound?
A: 97.2%

Q: What about the z-score [16, 19] of the same compound?
A: 0.497

Q: What about the z-score [16, 20] of the same compound?
A: -1.12

Q: What about the z-score [16, 21] of the same compound?
A: 0.95

Q: What about the inhibition [17] of the same compound?
A: -8.38% (inactive)

Q: What about the fluorescence slope [4] of the same compound?
A: -0.446 (inactive)

Q: And the NADPH fluorescence slope [5]?
A: 1.6e-05 (inactive)

Q: What about the slope [6] of the same compound?
A: 0.00465 (inactive)

Q: What about the inhibition [18] of the same compound?
A: -3.15% (inactive) and 23.4% (inactive)

Q: What about the inhibition [13] of the same compound?
A: -6.93% (inactive)

Q: And the inhibition [14]?
A: 18.9% (inactive)

Q: What does the source list for Cc1ccc(-c2noc(CN3CCN(Cc4ccccc4)CC3)n2)cc1?
A: normalised thallium flux (F/F0 slope) [8]: 0.0176 (inactive); thallium flux rate (normalised fluorescence) [11]: 0.00768 (inactive); raw Tl+ flux slope (below DMSO = inhibition, above = activation) [15]: 0.0139 (inactive); thallium flux slope [12]: 0.0101 (inactive)

Q: For Cc1cc(OCC(=O)Nc2ccc3oc(-c4ccncc4)nc3c2)ccc1Cl, which cell count [1] is on record?
A: 485

Q: And the inhibition [1]?
A: -6.9% (inactive)

Q: And the inhibition of aggregation [2]?
A: -19.2% (inactive)

Q: And the nuclei count [2]?
A: 100%

Q: What about the inhibition [3] of the same compound?
A: -81.7% (inactive)

Q: What about the nuclei count [3] of the same compound?
A: 122%

Q: And the z-score [16, 19]?
A: 0.451

Q: And the z-score [16, 20]?
A: -0.406

Q: And the z-score [16, 21]?
A: -0.15

Q: What about the inhibition [17] of the same compound?
A: 7.73% (inactive)

Q: What about the fluorescence slope [4] of the same compound?
A: -0.458 (inactive)

Q: And the NADPH fluorescence slope [5]?
A: -1.3e-05 (inactive)

Q: What about the slope [6] of the same compound?
A: 0.00694 (inactive)

Q: And the inhibition [18]?
A: -0.755% (inactive)

Q: What about the inhibition [13] of the same compound?
A: -19.3% (inactive)

Q: What about the inhibition [14] of the same compound?
A: -47.1% (inactive)
